10 compounds from PubChem BioAssay (EPA / NIEHS) can be followed below.

Assay [1] can be described thus: ATG_TAL_CIS: Attagene CIS-FACTORIAL HepG2 Assay for human TAL Basal Promoter (AID 2282966).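 Also: background control endpoint measuring basal TAL promoter reporter mRNA not a specific factor.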 The conditions noted are these: HepG2 Attagene cis-factorial TAL promoter reporter; actives raise or lower the signal. Put shortly:
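HepG2 cells were transiently transfected with promoter-driven multiplexed reporter units and dosed for 24 h. Reporter mRNA was measured by RT-PCR with capillary electrophoresis fluorescence; bidirectional fits used DMSO as baseline, serving as a background control.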

Assay [2] can be described thus: ATG_TGFb_CIS: Attagene CIS-FACTORIAL HepG2 Assay for human Transforming Growth Factor (TGF) (AID 2282967). The conditions noted are these: HepG2 Attagene CIS TGFb reporter, mRNA transcription; actives raise or lower the signal. Put shortly: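 HepG2 cells transiently transfected with cis-promoter-driven multiplexed reporter units; 24 h compound exposure. Reporter mRNA measured by RT-PCR, 6-FAM labeling, HpaI digestion and capillary electrophoresis; bidirectional fit versus DMSO baseline.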

A short description of assay [3]: ATG_VDRE_CIS: Attagene CIS-FACTORIAL HepG2 Assay for human Vitamin D Receptor Element (VDRE) (AID 2282968). The conditions noted are these: HepG2 VDRE cis-reporter transcription, actives raise or lower the signal. Put shortly: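 HepG2 cells transiently transfected with cis-element reporter units, dosed 24 h; reporter mRNA measured by RT-PCR, 6-FAM labeling, HpaI digestion and capillary electrophoresis. Activity fitted bidirectionally against DMSO baseline.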

Assay [4] addresses Nuclear receptor subfamily 1 group I member 3 (Homo sapiens) (UniProt Q14994). Nature of the assay: ATG_CAR_TRANS: Attagene TRANS-FACTORIAL HepG2 Assay for human Constitutive Androstane Receptor (CAR) (AID 2282969; active = hit-call score of the fitted dose curve at least 0.9, where 1 is the maximum;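 also: activators raise reporter mRNA above DMSO so AC50 marks induction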). The conditions noted are these: HepG2 Attagene TRANS-FACTORIAL CAR reporter. Put shortly: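 HepG2 cells transiently transfected with multiplexed GAL4-UAS reporter units expressing chimeric NR-Gal4 proteins; compound exposure 24 h. Reporter mRNA measured by RT-PCR, 6-FAM labelling, HpaI digestion and capillary electrophoresis; gain-of-signal fitted against DMSO baseline.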

The target in assay [5] is X-box-binding protein 1 (Homo sapiens) (UniProt P17861). Put plainly: ATG_Xbp1_CIS: Attagene CIS-FACTORIAL HepG2 Assay for human X-box Binding Protein 1 (XBP1) (AID 2282972). The following applies: HepG2 XBP1 cis-element reporter, Attagene multiplex; actives raise or lower the signal. Put shortly: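 HepG2 cells transiently transfected with cis-regulated multiple reporter transcription units; endogenous transcription factor activity measured 24 hours after chemical dosing. Reporter mRNA quantified by RT-PCR, 6-FAM primer extension, HpaI digestion and capillary electrophoresis; bidirectional fitting versus DMSO.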
Chain of X-box-binding protein 1 (Homo sapiens) (P17861 whole entry, looked up): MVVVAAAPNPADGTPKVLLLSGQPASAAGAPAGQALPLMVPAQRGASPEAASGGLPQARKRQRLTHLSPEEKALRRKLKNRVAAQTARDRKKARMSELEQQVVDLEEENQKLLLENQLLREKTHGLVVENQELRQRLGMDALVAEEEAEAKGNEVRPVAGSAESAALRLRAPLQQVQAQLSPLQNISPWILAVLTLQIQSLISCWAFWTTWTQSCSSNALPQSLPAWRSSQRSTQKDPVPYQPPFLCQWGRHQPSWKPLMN

Assay [6] is described as follows: ATG_M_19_TRANS: Attagene TRANS-FACTORIAL HepG2 Assay for M19 Transcription Factor (Internal Marker) (AID 2282974; active = hit-call score of the fitted dose curve at least 0.9, where 1 is the maximum). The following applies: HepG2 Attagene TRANS-FACTORIAL M19 internal marker reporter. A digest of the protocol:
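Transfected HepG2 (GAL4-UAS MRTUs), 24 h compound, TriZol RNA, DNase-treated RT, reporter PCR, FAM label, HpaI digest, CE fluorescence; gain vs DMSO.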

The target in assay [7] is Oxysterols receptor LXR-alpha (Homo sapiens) (UniProt Q13133). Nature of the assay: ATG_LXRa_TRANS: Attagene TRANS-FACTORIAL HepG2 Assay for human Liver X Receptor alpha (LXRa) (AID 2282980; active = hit-call score of the fitted dose curve at least 0.9, where 1 is the maximum). The following applies: HepG2 Attagene TRANS reporter, LXRa transactivation. A digest of the protocol:
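HepG2 cells were transiently transfected with multiplexed reporter units driven by chimeric LXRa–GAL4 fusion proteins, then dosed for 24 h. Reporter mRNA was quantified by RT-PCR, fluorescent labelling and capillary electrophoresis; gain of signal fitted against DMSO baseline.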

The target of assay [8] is Hepatocyte nuclear factor 4-alpha (Homo sapiens) (UniProt P41235). Nature of the assay: ATG_HNF4a_TRANS: Attagene TRANS-FACTORIAL HepG2 Assay for human Hepatocyte Nuclear Factor 4 alpha (HNF4a) (AID 2282982; active = hit-call score of the fitted dose curve at least 0.9, where 1 is the maximum). The following applies: HepG2 HNF4a transactivation reporter, mRNA readout. A digest of the protocol:
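HepG2 cells transiently transfected with multiplexed GAL4-UAS reporter units responsive to chimeric NR-GAL4 proteins; compound exposure 24 h. Reporter mRNA quantified by RT-PCR, 6-FAM labelling, HpaI digestion and capillary electrophoresis; gain of signal versus DMSO baseline.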

Assay [9] can be described thus: ATG_M_06_TRANS: Attagene TRANS-FACTORIAL HepG2 Assay for M06 Transcription Factor (Internal Marker) (AID 2282983; active = hit-call score of the fitted dose curve at least 0.9, where 1 is the maximum;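 also: reporter transcript level by RT-PCR then capillary electrophoresis fluorescence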). The following applies: HepG2 Attagene TRANS M06 internal marker reporter. A digest of the protocol: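 HepG2 cells transiently transfected with multiplexed GAL4-UAS reporter transcription units; after 24 h compound exposure, reporter mRNA measured by RT-PCR, FAM-labelled primer extension, HpaI digestion and capillary electrophoresis. Gain-of-signal fitted versus DMSO baseline; background control readout.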

Assay [10] concerns the target Nuclear receptor subfamily 4 group A member 2 (Homo sapiens) (UniProt P43354). Put plainly: ATG_NURR1_TRANS: Attagene TRANS-FACTORIAL HepG2 Assay for human Nuclear Receptor Related Protein 1 (NURR1) (AID 2282985; active = hit-call score of the fitted dose curve at least 0.9, where 1 is the maximum). The conditions noted are these: HepG2 Attagene TRANS reporter, mRNA readout. A digest of the protocol: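 HepG2 cells transiently transfected with GAL4-UAS reporter units and chimeric NR-Gal4 constructs; chemical exposure 24 h. Reporter mRNA quantified by RT-PCR, fluorescent labelling and capillary electrophoresis; gain of signal fitted relative to DMSO baseline.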

The target in assay [11] is Transcriptional activator Myb (Homo sapiens) (UniProt P10242). Put plainly: ATG_Myb_CIS: Attagene CIS-FACTORIAL HepG2 Assay for human Myeloblastosis (Myb) Proto-Oncogene Transcription Factor (AID 2282986). The conditions noted are these: HepG2 Attagene CIS-FACTORIAL Myb reporter transcription; actives raise or lower the signal. Put shortly:
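After 24 h of compound dosing, total RNA from transfected HepG2 cells is reverse-transcribed and the reporter sequences amplified, labeled and separated by capillary electrophoresis. Values come from bidirectional fitting against DMSO.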

Assay [12] concerns the target Nuclear respiratory factor 1 (Homo sapiens) (UniProt Q16656). Put plainly: ATG_NRF1_CIS: Attagene CIS-FACTORIAL HepG2 Assay for human Nuclear Respiratory Factor 1 (NRF1) Orphan Gene (AID 2282987). The conditions noted are these: HepG2 NRF1 cis-element reporter, Attagene multiplex; actives raise or lower the signal. Put shortly:
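Measured: fluorescent reporter-specific RT-PCR products from transfected HepG2 cells, separated by capillary electrophoresis. Exposure lasted 24 h. Analysis used bidirectional curve fitting with DMSO as negative control.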

The nature of assay [13]: ATG_NFI_CIS: Attagene CIS-FACTORIAL HepG2 Assay for human Nuclear Factor I (NFI) (AID 2282989). The conditions noted are these: HepG2 cis-regulatory reporter, NFI response element transcription; actives raise or lower the signal. Put shortly: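 HepG2 cells transiently transfected with cis-element-driven multiplexed reporter transcription units, dosed for 24 h. Reporter mRNA quantified by RT-PCR, fluorescent labelling, HpaI digestion and capillary electrophoresis; bidirectional fit versus DMSO baseline.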

In assay [14] the target is Glucocorticoid receptor (Homo sapiens) (UniProt P04150). Put plainly: ATG_GR_TRANS: Attagene TRANS-FACTORIAL HepG2 Assay for human Glucocorticoid Receptor (GR) (AID 2282978; active = hit-call score of the fitted dose curve at least 0.9, where 1 is the maximum;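 also: activators score as hits since higher reporter transcript over DMSO is fitted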). The conditions noted are these: HepG2 Attagene TRANS GR reporter, mRNA transcription. A digest of the protocol: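 After 24 h incubation with test chemical, transfected HepG2 cells were lysed for RNA; reporter cDNA was amplified, FAM-labelled, HpaI-digested and sized on a capillary analyser. Signal gain relative to DMSO was scored.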
Chain of Glucocorticoid receptor (Homo sapiens) (P04150 whole entry, looked up): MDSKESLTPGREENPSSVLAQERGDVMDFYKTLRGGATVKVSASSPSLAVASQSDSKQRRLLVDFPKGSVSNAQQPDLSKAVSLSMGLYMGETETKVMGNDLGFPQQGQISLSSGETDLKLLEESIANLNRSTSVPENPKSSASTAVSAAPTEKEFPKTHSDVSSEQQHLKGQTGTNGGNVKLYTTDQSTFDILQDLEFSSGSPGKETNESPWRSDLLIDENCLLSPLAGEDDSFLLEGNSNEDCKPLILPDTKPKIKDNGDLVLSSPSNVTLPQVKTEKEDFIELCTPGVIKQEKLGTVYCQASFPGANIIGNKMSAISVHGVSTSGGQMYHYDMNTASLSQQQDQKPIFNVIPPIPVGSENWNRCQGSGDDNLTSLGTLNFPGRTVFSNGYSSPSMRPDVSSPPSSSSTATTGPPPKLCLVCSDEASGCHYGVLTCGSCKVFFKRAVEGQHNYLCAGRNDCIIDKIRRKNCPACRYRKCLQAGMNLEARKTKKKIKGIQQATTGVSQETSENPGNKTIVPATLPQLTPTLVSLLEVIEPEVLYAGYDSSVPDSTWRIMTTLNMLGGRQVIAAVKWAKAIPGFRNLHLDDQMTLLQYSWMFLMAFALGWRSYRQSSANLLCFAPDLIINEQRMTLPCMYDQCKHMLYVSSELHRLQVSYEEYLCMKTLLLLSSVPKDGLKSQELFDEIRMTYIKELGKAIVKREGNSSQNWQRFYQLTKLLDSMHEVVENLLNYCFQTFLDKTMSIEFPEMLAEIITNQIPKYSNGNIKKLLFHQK

A short description of assay [15]: ATG_M_32_TRANS: Attagene TRANS-FACTORIAL HepG2 Assay for M32 Transcription Factor (Internal Marker) (AID 2282984; active = hit-call score of the fitted dose curve at least 0.9, where 1 is the maximum). The following applies: HepG2 Attagene TRANS M32 internal marker reporter. Put shortly: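 HepG2 cells transiently transfected with multiple GAL4-UAS reporter transcription units, dosed for 24 hours; reporter mRNA quantified by RT-PCR, 6-FAM primer extension, HpaI digestion and capillary electrophoresis. Gain-of-signal fitted versus DMSO baseline; internal background-control marker.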

Assay [16] is described as follows: ATG_GAL4_TRANS: Attagene TRANS-FACTORIAL HepG2 Assay for GAL4 (Internal Marker) (AID 2282976; active = hit-call score of the fitted dose curve at least 0.9, where 1 is the maximum). The following applies: HepG2 Attagene TRANS GAL4 internal marker reporter. A digest of the protocol:
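HepG2 cells transiently transfected with multiplexed GAL4-UAS reporter constructs were dosed for 24 h. Reporter mRNA was measured by RT-PCR, 6-FAM primer extension, HpaI digestion and capillary electrophoresis, and gain of signal was fitted relative to DMSO.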

Assay [17] has as its target Steroid hormone receptor ERR1 (Homo sapiens) (UniProt P11474). Put plainly: ATG_ERRa_TRANS: Attagene TRANS-FACTORIAL HepG2 Assay for human Estrogen-Related Receptor alpha (ERRa) (AID 2282971; active = hit-call score of the fitted dose curve at least 0.9, where 1 is the maximum). The following applies: HepG2 Attagene TRANS reporter, ERRa transactivation. A digest of the protocol:
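HepG2 cells transiently transfected with multiplexed GAL4-UAS reporter units reading chimeric ERRa-Gal4 activity; 24 h compound exposure. Reporter mRNA measured by RT-PCR, 6-FAM labelling, HpaI digest and capillary electrophoresis; gain of signal fitted versus DMSO baseline.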

Assay [18] deals with Estrogen receptor (Homo sapiens) (UniProt P03372). Put plainly: ATG_ERa_TRANS: Attagene TRANS-FACTORIAL HepG2 Assay for human Estrogen Receptor alpha (ERa) (AID 2282970; active = hit-call score of the fitted dose curve at least 0.9, where 1 is the maximum). The conditions noted are these: HepG2 Attagene TRANS ERa GAL4 reporter, mRNA. Put shortly: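 HepG2 cells transiently transfected with multiplexed GAL4-UAS reporter units; ERa activity read via exogenous chimeric NR-Gal4 protein. After 24 hour compound exposure, reporter mRNA measured by RT-PCR with 6-FAM labelling and capillary electrophoresis; gain-of-signal fitted relative to DMSO.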

In assay [19] the target is Bile acid receptor (Homo sapiens) (UniProt Q96RI1). Nature of the assay: ATG_FXR_TRANS: Attagene TRANS-FACTORIAL HepG2 Assay for Farnesoid X Receptor (FXR) (AID 2282979; active = hit-call score of the fitted dose curve at least 0.9, where 1 is the maximum;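 also: hits raise reporter mRNA above DMSO so AC50 marks FXR activation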). The conditions noted are these: HepG2 Attagene TRANS FXR-GAL4 reporter transcription. Put shortly: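 HepG2 cells transiently transfected with reporter constructs in which a chimeric FXR-GAL4 protein drives a GAL4-UAS reporter; 24 h compound exposure. Reporter mRNA measured by RT-PCR, FAM labelling, HpaI digestion and capillary electrophoresis; gain-of-signal versus DMSO.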
Chain of Bile acid receptor (Homo sapiens) (Q96RI1 whole entry, looked up, the tested form may be a part): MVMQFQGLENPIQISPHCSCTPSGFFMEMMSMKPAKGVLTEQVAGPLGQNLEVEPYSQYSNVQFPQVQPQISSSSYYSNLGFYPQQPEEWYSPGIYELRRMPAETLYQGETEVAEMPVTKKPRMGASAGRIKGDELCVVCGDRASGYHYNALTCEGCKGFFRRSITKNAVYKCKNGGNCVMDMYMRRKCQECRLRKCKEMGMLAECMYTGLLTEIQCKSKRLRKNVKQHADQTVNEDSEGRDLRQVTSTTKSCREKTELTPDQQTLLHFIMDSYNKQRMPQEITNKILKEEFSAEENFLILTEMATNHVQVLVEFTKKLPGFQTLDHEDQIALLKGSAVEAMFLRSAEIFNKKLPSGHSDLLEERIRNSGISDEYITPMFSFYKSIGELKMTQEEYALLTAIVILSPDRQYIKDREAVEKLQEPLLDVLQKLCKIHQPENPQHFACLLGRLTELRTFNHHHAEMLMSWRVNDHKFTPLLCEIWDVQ

Records with an inconclusive call do not appear. Active and inactive are the calls of the source. The calls were made as follows, unless noted: active = hit-call score of the fitted dose curve at least 0.9, where 1 is the maximum; inactive = score below 0.9.

Chain of Nuclear receptor subfamily 4 group A member 2 (Homo sapiens) (P43354 whole entry, looked up, the tested form may be a part): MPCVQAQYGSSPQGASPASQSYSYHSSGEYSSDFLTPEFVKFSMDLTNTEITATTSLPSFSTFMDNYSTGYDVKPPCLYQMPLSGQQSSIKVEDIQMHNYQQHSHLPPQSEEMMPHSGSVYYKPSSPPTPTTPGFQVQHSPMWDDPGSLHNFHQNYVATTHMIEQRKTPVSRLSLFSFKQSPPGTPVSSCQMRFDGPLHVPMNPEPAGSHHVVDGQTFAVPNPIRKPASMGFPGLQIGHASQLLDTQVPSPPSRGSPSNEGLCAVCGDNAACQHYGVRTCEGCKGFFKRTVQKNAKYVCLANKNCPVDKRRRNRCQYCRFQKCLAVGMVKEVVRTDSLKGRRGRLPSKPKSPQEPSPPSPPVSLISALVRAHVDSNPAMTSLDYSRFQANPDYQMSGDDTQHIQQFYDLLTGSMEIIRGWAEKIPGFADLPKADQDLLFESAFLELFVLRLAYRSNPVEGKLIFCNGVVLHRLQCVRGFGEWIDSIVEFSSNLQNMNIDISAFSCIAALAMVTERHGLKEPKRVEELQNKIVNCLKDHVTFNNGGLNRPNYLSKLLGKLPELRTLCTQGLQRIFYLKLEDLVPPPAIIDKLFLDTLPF
Chain of Steroid hormone receptor ERR1 (Homo sapiens) (P11474 whole entry, looked up, the tested form may be a part): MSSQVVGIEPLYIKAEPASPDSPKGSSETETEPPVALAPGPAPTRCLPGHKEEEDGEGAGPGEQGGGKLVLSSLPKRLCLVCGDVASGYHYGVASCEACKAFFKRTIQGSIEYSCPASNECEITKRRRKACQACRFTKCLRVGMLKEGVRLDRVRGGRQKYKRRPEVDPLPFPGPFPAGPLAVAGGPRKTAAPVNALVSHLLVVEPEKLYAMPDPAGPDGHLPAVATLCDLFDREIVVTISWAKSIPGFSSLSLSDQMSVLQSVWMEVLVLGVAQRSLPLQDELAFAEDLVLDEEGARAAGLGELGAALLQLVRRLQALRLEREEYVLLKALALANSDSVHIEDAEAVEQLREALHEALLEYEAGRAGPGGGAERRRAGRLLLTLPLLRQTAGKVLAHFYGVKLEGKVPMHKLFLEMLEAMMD
Chain of Nuclear respiratory factor 1 (Homo sapiens) (Q16656 whole entry, looked up): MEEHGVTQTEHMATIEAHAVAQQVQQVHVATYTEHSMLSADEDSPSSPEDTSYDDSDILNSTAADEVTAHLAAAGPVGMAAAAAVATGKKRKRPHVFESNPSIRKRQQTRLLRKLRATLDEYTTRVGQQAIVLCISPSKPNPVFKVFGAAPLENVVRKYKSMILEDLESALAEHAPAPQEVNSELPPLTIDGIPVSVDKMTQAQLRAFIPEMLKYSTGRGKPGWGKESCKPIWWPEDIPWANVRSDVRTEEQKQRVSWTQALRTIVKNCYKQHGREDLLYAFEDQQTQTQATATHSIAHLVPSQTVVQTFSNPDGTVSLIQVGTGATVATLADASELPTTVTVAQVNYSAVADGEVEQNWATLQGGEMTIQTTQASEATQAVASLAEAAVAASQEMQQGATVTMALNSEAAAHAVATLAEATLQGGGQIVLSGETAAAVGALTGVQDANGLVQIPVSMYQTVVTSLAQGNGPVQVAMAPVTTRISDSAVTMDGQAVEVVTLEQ
Chain of Nuclear receptor subfamily 1 group I member 3 (Homo sapiens) (Q14994 whole entry, looked up, the tested form may be a part): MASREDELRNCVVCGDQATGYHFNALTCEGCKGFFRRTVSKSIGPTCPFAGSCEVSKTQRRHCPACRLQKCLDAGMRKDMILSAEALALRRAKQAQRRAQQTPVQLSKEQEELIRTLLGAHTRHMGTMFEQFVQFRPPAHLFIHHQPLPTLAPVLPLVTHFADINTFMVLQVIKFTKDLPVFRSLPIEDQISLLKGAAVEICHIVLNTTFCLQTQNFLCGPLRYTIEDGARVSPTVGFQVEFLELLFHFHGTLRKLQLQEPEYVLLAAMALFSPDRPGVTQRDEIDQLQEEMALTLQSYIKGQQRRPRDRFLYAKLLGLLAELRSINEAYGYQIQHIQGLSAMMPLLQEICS
Chain of Transcriptional activator Myb (Homo sapiens) (P10242 whole entry, looked up): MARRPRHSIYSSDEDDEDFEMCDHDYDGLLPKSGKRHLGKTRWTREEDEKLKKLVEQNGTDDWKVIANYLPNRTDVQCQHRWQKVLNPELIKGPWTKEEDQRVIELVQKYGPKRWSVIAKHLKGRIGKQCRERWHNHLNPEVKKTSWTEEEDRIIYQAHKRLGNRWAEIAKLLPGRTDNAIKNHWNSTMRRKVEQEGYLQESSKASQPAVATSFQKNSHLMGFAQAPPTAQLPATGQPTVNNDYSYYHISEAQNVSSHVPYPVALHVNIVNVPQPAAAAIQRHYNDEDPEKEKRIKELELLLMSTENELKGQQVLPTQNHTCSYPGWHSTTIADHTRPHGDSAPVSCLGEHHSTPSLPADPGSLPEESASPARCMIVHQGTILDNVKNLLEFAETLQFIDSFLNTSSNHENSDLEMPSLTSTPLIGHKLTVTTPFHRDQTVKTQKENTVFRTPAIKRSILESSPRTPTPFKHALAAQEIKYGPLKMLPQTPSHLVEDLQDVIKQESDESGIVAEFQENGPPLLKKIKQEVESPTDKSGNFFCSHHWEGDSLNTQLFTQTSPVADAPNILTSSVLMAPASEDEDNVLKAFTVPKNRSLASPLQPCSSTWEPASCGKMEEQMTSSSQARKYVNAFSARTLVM
Chain of Hepatocyte nuclear factor 4-alpha (Homo sapiens) (P41235 whole entry, looked up, the tested form may be a part): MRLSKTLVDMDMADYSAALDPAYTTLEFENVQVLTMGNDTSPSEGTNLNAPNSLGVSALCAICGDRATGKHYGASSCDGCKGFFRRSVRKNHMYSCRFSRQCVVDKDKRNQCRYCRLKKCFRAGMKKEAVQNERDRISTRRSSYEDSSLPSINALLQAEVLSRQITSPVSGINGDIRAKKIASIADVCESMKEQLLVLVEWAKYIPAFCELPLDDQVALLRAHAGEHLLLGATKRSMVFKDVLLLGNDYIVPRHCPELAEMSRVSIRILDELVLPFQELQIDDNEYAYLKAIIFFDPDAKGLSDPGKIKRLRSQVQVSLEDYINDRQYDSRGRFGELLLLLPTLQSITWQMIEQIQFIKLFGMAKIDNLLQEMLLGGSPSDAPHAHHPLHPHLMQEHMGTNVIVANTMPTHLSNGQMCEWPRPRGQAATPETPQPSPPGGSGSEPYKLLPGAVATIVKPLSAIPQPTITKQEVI
Chain of Oxysterols receptor LXR-alpha (Homo sapiens) (Q13133 whole entry, looked up, the tested form may be a part): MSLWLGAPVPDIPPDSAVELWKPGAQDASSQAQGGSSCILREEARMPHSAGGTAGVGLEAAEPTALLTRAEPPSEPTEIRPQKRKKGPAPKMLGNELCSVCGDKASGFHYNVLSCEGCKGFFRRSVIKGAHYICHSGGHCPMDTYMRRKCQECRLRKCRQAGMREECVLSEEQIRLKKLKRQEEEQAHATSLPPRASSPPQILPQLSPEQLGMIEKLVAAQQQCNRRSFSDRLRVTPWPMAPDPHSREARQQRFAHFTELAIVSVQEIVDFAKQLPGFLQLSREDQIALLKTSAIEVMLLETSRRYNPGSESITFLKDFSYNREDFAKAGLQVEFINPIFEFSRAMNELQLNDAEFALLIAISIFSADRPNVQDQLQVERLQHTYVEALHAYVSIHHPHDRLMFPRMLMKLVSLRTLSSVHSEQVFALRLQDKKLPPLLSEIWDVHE

As to `OCC(CO)(CO)CO`, the compound was classed as inactive in assay [1], in [2], in [3], in [4], in assay [5] and in [6]. Besides, the call in assay [7], in assay [8], in [9], in assay [10], in assay [11] and in [12] was inactive. Further, the call in assay [13] was inactive.
Regarding `CCCCCOC(C)=O`, the compound was called inactive in assay [1], in assay [2], in assay [3], in assay [4], in assay [5] and in assay [6]. Moreover, the call in assay [14], in [9], in assay [15], in assay [10], in assay [11] and in assay [12] was inactive. In assay [13], the outcome was inactive.
As for `CCn1nc(C)c2c1C(=O)NCC(c1ccc(O)cc1)=N2`, the call in [1], in assay [2], in [3], in assay [4], in assay [5] and in [16] was inactive. In addition, the call in assay [14], in assay [8], in assay [9], in assay [15], in assay [10] and in [11] was inactive. Besides, the call in [12] and in assay [13] was inactive.
`CCCCCCOC(=O)CC(CC(=O)OCCCCCC)(OC(=O)CCC)C(=O)OCCCCCC`: the outcome in assay [1], in assay [2], in assay [3], in assay [17], in assay [5] and in assay [16] was inactive. Moreover, the result in [8], in assay [9], in assay [10], in assay [11], in [12] and in assay [13] was inactive.
Turning to `CCCCCCCCN(C)C`, the outcome in [1], in assay [2], in assay [18], in assay [17], in [5] and in [6] was inactive. The result in assay [14], in assay [9], in [10], in [11], in [12] and in [13] was inactive. The AC50 (commonly the concentration giving half of the maximal activity seen) in assay [3] is 0.00907 µM (active).
For `NNC(=O)c1ccncc1`, the compound was classed as inactive in [1], in [2], in assay [3], in assay [17], in assay [5] and in assay [6]. For the same compound, the result in [16], in assay [14], in [9], in [15], in assay [11] and in [12] was inactive. Besides, the compound was called inactive in assay [13].
In the case of `CCCCCCCC/C=C\CCCCCCCC(=O)OC[C@@H](O)[C@H]1OC[C@H](O)[C@H]1O`, the call in assay [1], in assay [2], in assay [3], in assay [5], in assay [6] and in assay [16] was inactive. Further, the compound was called inactive in assay [8], in assay [15], in assay [10], in assay [11], in [12] and in [13].
Take `OC(Cn1cncn1)(Cn1cncn1)c1ccc(F)cc1F`: the compound was classed as inactive in assay [1], in [2], in assay [3], in assay [5], in [6] and in [14]. In addition, the outcome in assay [10], in assay [11], in assay [12] and in [13] was inactive.
Turning to `Cc1nccn1-c1ccc(Sc2cccc(C3(C(N)=O)CCOCC3)c2)cc1`, the AC50 was 6.43 µM (active) in [1]; 4.16 µM (active) in assay [3]; 1.57 µM (active) in assay [5]; 14.3 µM (active) in assay [10]; 2.39 µM (active) in assay [13]. Moreover, the compound was called inactive in assay [2], in assay [4], in [19], in [8], in assay [9] and in assay [11]. In addition, in [12], the call was inactive.
Consider `CC(C)CCCCCCOC(=O)C1CCCCC1C(=O)OCCCCCCC(C)C` (stereo not drawn), for which the outcome in assay [1], in assay [2], in [3], in assay [5], in [6] and in [19] was inactive. The compound was called inactive in assay [9], in [10], in assay [11], in [12] and in assay [13].
